Here are results for five compounds from PubChem BioAssay AID360 (National Center for Advancing Translational Sciences (NCATS), 2006).

Structures are written as SMILES. Screen size: about 48,000 compounds; about 550 (1.1%) were called active. Not shown: some 4% with an inconclusive outcome. For the sample, actives were picked, then their nearest neighbours and some compounds at random. A number with no mark means an inactive call. No stated cut-off is given here; in the data, active means potency below about 15 µM; inconclusive means mostly about 16 µM to 33 µM; inactive means weaker than that. Bounds are passed on as bounds.
Potency means the concentration at half of the fitted maximal effect.

Chain of Lysosomal acid glucosylceramidase (Homo sapiens) (P04062 whole entry, looked up): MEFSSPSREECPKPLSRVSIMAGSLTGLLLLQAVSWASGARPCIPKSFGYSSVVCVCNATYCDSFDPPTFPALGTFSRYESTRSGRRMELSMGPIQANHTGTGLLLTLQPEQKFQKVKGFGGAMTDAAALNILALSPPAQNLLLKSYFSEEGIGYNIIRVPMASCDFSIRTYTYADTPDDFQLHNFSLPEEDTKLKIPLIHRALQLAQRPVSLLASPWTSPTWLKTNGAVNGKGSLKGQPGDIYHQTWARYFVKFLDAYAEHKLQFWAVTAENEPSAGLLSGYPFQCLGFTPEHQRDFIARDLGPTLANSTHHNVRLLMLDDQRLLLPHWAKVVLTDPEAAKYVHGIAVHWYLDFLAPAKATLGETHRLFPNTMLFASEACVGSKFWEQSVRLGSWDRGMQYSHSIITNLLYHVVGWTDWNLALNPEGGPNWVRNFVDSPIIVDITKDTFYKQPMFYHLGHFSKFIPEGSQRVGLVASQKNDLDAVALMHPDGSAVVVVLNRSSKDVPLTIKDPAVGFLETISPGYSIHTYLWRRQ

The assay addresses Lysosomal acid glucosylceramidase (Homo sapiens) (UniProt P04062). Briefly: Glucocerebrosidase.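 Further: the screen sought inhibitors.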 To be noted: purified enzyme, resorufin glucoside fluorescence (screen aimed at inhibitors), 20 min. The text has this: NCGC Assay Overview: Beta-glucocerebrosidase catalyzes the hydrolysis of beta-glucocerebroside to glucose and ceramide. The inherited deficiency of beta-glucocerebrosidase results in Gaucher disease, which is characterized by a wide variety of symptoms including hepatosplenomegaly, anemia, thrombocytopenia, bony lesions and bone marrow infiltration with characteristic storage cells, known as Gaucher cells. There are also forms of the disorder affecting the central nervous system. Patients with the same genotypes can manifest with diverse clinical presentations and it is believed that improper folding and trafficking of beta-glucocerbrosidase may contribute to the phenotypes observed. Low molecular weight molecules, acting as chaperones, may potentially restore trafficking of misfolded beta-glucocerebrosidase from the endoplasmic reticulum to the lysosomes, thereby enhancing functional lysosomal beta-glucocerebrosidase activity. Using normal beta-glucocerebrosidase, an assay was developed to screen for small molecule inhibitors that could potentially act as molecular chaperones on the mutant forms [developed with NIH investigator Dr. Ellen Sidransky's laboratory]. Two pro-fluorescent substrates were chosen for two screens against a small molecule library. One beta-glucocerebrosidase assay used Resorufin beta-D-Glucopyranoside (Marker Gene Technology Inc.), generating a red fluorescent product. The second assay used Fluorescein di-beta-D-Glucopyranoside, generating a blue fluorescent product. […] The IC50 values of Conduritol B Epoxide, a known glucocerebrosidase inhibitor, were determined to be 87.5 uM and 117 uM, respectively. The use of two difference pro-fluorescent substrates in the screens helped to eliminate false positives. All compounds were screened in a titration series resulting in AC50s (e.g., IC50s or EC50s).
NCGC Assay Protocol Summary: Both enzyme and substrate were diluted in buffer composed of 50mM citric acid/KH2PO4, 10mM sodium taurocholate and 0.01% tween-20 at pH 5.9. The final concentration of the enzyme was 0.2 nM in both assays. The compound library was titrated in 7 to 15 concentrations for the primary screens with a final concentration ranging from 0.6 nM to 50 uM. This particular assay protocol is for the "red" substrate, and it was performed in 1536-well plate format as follows: Red fluorescence substrate assay: 2 uL enzyme 23 nL compound 1 uL substrate (final concentration of 30 uM) Incubate at room temperature (RT) for 20 minutes Read the plate in Viewlux plate reader (Ex=548(7) and Em=600(10)).
Consider `CC(C)c1ccc(O)c(CN2CCN(c3ccccc3)CC2)c1`, for which the Potency was 10.2 µM (active).

As for `Fc1ccc(N2CCN(Cc3ccc4c(c3)OCO4)CC2)cc1`, the Potency was greater than 76.9 µM. Turning to `O=C(c1cc(-c2ccncc2)nc2ccccc12)N1CCC2(CC1)OCCO2`, the Potency is greater than 76.9 µM.

For `CC(=O)c1c(O)n(C2CCCCCC2)c(=O)[nH]c1=O`, the Potency was greater than 76.9 µM. In the case of `CC(=NCC1CCCO1)c1c(O)n(-c2ccccc2)c(=O)[nH]c1=O` (stereo not given), the Potency is greater than 76.9 µM.
